Results reported in PubChem BioAssay.
Activity calls are given as the source filed them. Unless noted, no rule for the calls is given here.

Experiments:
[1] = tested on: Wnt5a (protein binding on small-molecule microarray); assay: Wnt5a binders on small-molecule microarray, primary screen, biophysical, 635/667 nm fluorescence (AID 1142); settings: 635 nm fluorescence, higher = more signal;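 also: fluorescence read at 667 nm with signal to noise per printed feature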
[2] = cell viability in Huh7 cells, primary screen, cytotoxicity control for HCV replication inhibitor project, CellTiter-Glo luminescence, basal, 48 h (AID 1143); settings: Huh7 HCV replicon, higher = more signal, called active from +8 up or from −8 down;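 also: Huh7 hepatoma cells carrying a hepatitis C replication reporter with no stimulus; test concentration not given here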
[3] = P. aeruginosa biofilm formation inhibitors, primary screen, PAO1 strain, BacTiter-Glo luminescence, LB-PBS (AID 1144); settings: 12 h, higher = more signal
[4] = CREB reporter modulators without forskolin, primary screen, cell-based, PC12, CRE-LacZ reporter, unstimulated (AID 1145); settings: no forskolin, luminescence, 4.5 h, higher = more signal, called active from +8 up or from −8 down
[5] = CREB reporter modulators under forskolin, primary screen, cell-based, PC12, CRE-LacZ reporter, forskolin-stimulated (AID 1146); settings: luminescence, 4.5 h, higher = more signal, called active from +8 up or from −8 down;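 also: PC12 cells with 6xCRE LacZ reporter stimulated by forskolin 10 µM; beta-galactosidase reporter signal reflecting CREB driven transcription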
[6] = target: Streptavidin (Streptomyces avidinii) (UniProt P22629); assay: streptavidin binders on small-molecule microarray, primary screen, artefact control for SMM compound annotation, biophysical, 635/667 nm fluorescence (AID 1147); settings: streptavidin binding, higher = more signal;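 also: signal reflects streptavidin binding to arrayed compounds as a control protein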
Chain of Streptavidin (Streptomyces avidinii) (P22629 whole entry, looked up): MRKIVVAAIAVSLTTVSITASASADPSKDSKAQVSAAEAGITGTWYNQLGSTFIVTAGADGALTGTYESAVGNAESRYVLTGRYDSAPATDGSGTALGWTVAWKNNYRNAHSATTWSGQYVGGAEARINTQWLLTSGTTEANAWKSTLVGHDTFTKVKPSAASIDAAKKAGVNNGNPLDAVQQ

[7] = small-molecule binders of probe aInhba, primary screen, biochemical, small-molecule microarray, 635/667 nm fluorescence (AID 1148); settings: higher = more signal;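 also: score merges 667nm spot fluorescence with signal-to-noise for antibody binding to printed compounds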
Torsin-1A (Homo sapiens) [8] = target: Torsin-1A (Homo sapiens) (UniProt O14656); assay: torsin A binders from cell lysate, primary screen, small-molecule microarray, wild-type, 635/667 nm (AID 1149); settings: COS7 hTOR1A-WT lysate, 635 nm fluorescence, higher = more signal
Chain of Torsin-1A (Homo sapiens) (O14656 whole entry, looked up): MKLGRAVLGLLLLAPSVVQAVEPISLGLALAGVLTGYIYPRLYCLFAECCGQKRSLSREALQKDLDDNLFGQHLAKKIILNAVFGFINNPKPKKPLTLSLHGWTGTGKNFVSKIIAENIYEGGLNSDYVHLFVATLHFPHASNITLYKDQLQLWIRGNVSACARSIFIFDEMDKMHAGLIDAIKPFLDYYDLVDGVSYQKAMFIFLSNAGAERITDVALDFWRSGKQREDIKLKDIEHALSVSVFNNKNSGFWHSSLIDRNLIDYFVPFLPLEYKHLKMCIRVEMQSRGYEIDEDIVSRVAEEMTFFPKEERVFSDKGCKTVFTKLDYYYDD

Torsin-1A (Homo sapiens) [9] = target: Torsin-1A (Homo sapiens) (UniProt O14656); assay: small-molecule binders of mutant TOR1A in lysate, primary screen, cell lysate, small-molecule microarray, COS7 lysate, 635/667 nm fluorescence (AID 1150); settings: COS7 hTOR1A mutant lysate, 635 nm fluorescence, higher = more signal;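 also: score pools 667 nm emission and signal to noise measuring lysate protein binding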
[10] = tested on: Sonic hedgehog protein (Shh); assay: small-molecule binders of Shh protein, primary screen, biochemical, small-molecule microarray, 635/667 nm fluorescence (AID 1151); settings: small-molecule microarray binding, 635 nm fluorescence; higher = more signal;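 also: Shh protein binding to compounds spotted on small-molecule microarray slides; score combines spot fluorescence intensity with signal-to-noise across triplicate slides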

SMILES | composite z-score [1] | z-score [2] | z-score [3] | z-score [4] | z-score [5] | composite z-score [6] | composite z-score [7] | composite z-score (Torsin-1A (Homo sapiens) [8]) | composite z-score (Torsin-1A (Homo sapiens) [9]) | composite z-score [10]
CO[C@@H]1COC(=O)CC=C[C@@H](C)[C@H](OC)COC(=O)[C@H](COCc2ccccc2)NC(=O)CC=C[C@H]1C | -0.0092 | -0.069 (inactive) | 0.204 (inactive) | 0.0664 (inactive) | -0.707 (inactive) | -1.15 | -0.253 | 1.35 | 0.263 | 1.5
CC(C)=NOCc1ccc(-c2cc(-c3ccccc3)no2)cc1 | 0.102 | 0.517 (inactive) | 1.5 (inactive) | -0.797 (inactive) | 0.275 (inactive) | 0.06 | -0.23 | 0.299 | -0.223 | 0.253
O=C1C[C@@H](O)[C@@H](O)[C@@H]2[C@@H]3C(=O)N(c4cccc(Oc5ccccc5)c4)C(=O)[C@@H]3CC[C@@H]12 | 0.111 | -0.146 (inactive) | 1.27 (inactive) | 1.24 (inactive) | 0.061 (inactive) | 0.251 | 0.0227 | 0.446 | 0.463 | 0.521
